The record followed here is PubChem BioAssay (Tox21).

Values joined by “and” are separate entries in the source; they are usually repeats but may differ in a detail not shown here. Identical values can stand only once. Results filed as inconclusive are left out. Some structures have more than one record in an assay (separate samples or runs), and their calls can disagree. Active and inactive are the calls of the source. Unless noted, the call rests on the fitted dose curve.

Assay [1] in a line: Nuclear factor erythroid 2-related factor 2/antioxidant responsive element (Nrf2/ARE) small molecule agonists: qHTS cell viability counter screen in human keratinocytes (AID 1919968; active means well fitted curve in the direction sought with a large enough effect in the repeat runs; an effect the other way counts as inactive or inconclusive; further: nearly all actives have a fitted effect of over 55% in size; further: potency means the concentration at half of the fitted maximal effect). The method, boiled down: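 Cytotoxicity was multiplexed with the Nrf2/ARE luciferase assay in the same wells. Stably transfected HaCaT keratinocytes were treated with test compounds for 23 h at 37 C. Cell viability was then measured by CellTiter-Fluor fluorescence.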
(In general: Quantitative high-throughput screening tests each substance at several concentrations.)

The nature of assay [2]: Nuclear factor erythroid 2-related factor 2/antioxidant responsive element (Nrf2/ARE) small molecule agonists: luciferase reporter gene qHTS assay in human keratinocytes (AID 1919969). Further: nearly all actives have a fitted effect of over 35% in size. Further: potency means the concentration at half of the fitted maximal effect. Background: In a reporter assay the amount or activity of a reporter protein is the signal.
Assay [3] is described as follows: G protein-coupled receptor (GPCR) small molecule agonists, calcium flux assay: HEK293 wild type cell line counter screen (AID 1920065). In outline: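 Seed cells, incubate 18 h (37 C, 5% CO2); add calcium dye, 1 h at 37 C; pin-transfer compounds, ATP control or DMSO; read fluorescence 480/540 nm each second for 3 min.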
The nature of assay [4]: p53 small molecule agonists, cell-based qHTS assay with human liver microsomes (AID 1963577). The method, boiled down: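 Cells carrying a p53-responsive bla reporter were rested 5 h (37 C, 5% CO2) before compound transfer. Human liver microsomes plus NADPH, 0.5 mg/mL final apiece, supplied metabolism during the 16 h 37 C exposure.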
The nature of assay [5]: p53 small molecule agonists, cell-based qHTS assay with rat liver microsomes (AID 1963578). In outline: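 Fluorescence from a beta-lactamase reporter under a p53 response element was measured after cells had been incubated 16 h at 37 C with test compound and rat liver microsomes plus NADPH (0.5 mg/mL final each).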
Assay [6] in a line: p53 small molecule agonists, cell-based qHTS assay with human liver microsomes: qHTS cell viability counter screen (AID 1963579). Further: nearly all actives have a fitted effect of over 45% in size. In outline: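 Seed p53RE-bla cells at 4,000 per well; incubate 5 h at 37 C; add compound, human liver microsomes and NADPH; incubate 16 h at 37 C; add CellTiter-Glo; after 30 min at room temperature, read luminescence.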
Assay [7] can be described thus: p53 small molecule agonists, cell-based qHTS assay with rat liver microsomes: qHTS cell viability counter screen (AID 1963580). Further: nearly all actives have a fitted effect of over 45% in size. Further: potency means the concentration at half of the fitted maximal effect. In outline:
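After the beta-lactamase ratio was read, CellTiter-Glo was added to the same wells and luminescence measured at 30 min; cells had been treated 16 h at 37 C with compounds, rat liver microsomes and NADPH (0.5 mg/mL final each).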

The nature of assay [8]: p53 small molecule agonists, cell-based qHTS assay: qHTS cell viability counter screen (AID 1963581). Further: nearly all actives have a fitted effect of over 45% in size. Further: potency means the concentration at half of the fitted maximal effect. In outline: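 Viability was counter-screened in parallel with the p53 agonist reporter by measuring intracellular ATP luminescence in the same HCT-116 p53RE-bla wells after 16 h compound treatment at 37 C.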
A short description of assay [9]: p53 small molecule agonists, cell-based qHTS assay (AID 1963582; active means well fitted activation curve with a large enough effect in the signal ratio in the repeat runs, not every such curve was filed as active; the % refers to the signal ratio; further: potency means the concentration at half of the fitted maximal effect). The method, boiled down:
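Cells carrying a p53-responsive bla reporter are treated with test compounds for 16 h at 37 C; beta-lactamase activity is then detected with LiveBLAzer B/G FRET substrate after 2 h at room temperature.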

Assay [10] deals with 5-hydroxytryptamine receptor 2A (Homo sapiens) (UniProt P28223). Nature of the assay: 5-hydroxytryptamine receptor 2A (HTR2A) small molecule antagonists, cell-based qHTS assay (AID 1963586). Further: nearly all actives have a fitted effect of over 45% in size. Further: potency means the concentration at half of the fitted maximal effect. In outline:
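CHO cells stably expressing human HTR2A were plated for 18 h at 37 C, then loaded with calcium dye for 1 h. Compounds were preincubated 5 min at room temperature before DOI (4 nM solution) was added. Kinetic fluorescence was read for 3 min.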

Assay [11] concerns the target Muscarinic acetylcholine receptor M1 (Homo sapiens) (UniProt P11229). Nature of the assay: Cholinergic receptor muscarinic 1 (CHRM1) small molecule antagonists, cell-based qHTS assay (AID 1963588). Further: nearly all actives have a fitted effect of over 40% in size. Further: potency means the concentration at half of the fitted maximal effect. The method, boiled down: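 Compounds were tested at 15 concentrations in three independent runs. Dye-loaded CHRM1-CHO cells were exposed 5 min at room temperature before stimulation by acetylcholine added at 50nM. Intracellular calcium was read kinetically on FDSS for 3 min.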

Assay [12] shares this target. Nature of the assay: Cholinergic receptor muscarinic 1 (CHRM1) small molecule agonists, cell-based qHTS assay (AID 1963589). Further: nearly all actives have a fitted effect of over 35% in size. The method, boiled down:
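Cells were plated and incubated 18 h at 37 C/5% CO2, loaded with calcium dye for 1 h at 37 C, then treated with compounds in DMSO. Fluorescence was recorded kinetically at 1 sec intervals.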

Assay [13] is described as follows: cAMP Responsive Elements (CRE) small molecule agonists, cell-based qHTS assay (AID 1963590). In outline:
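Cells carrying a CRE-driven beta-lactamase reporter (HEK 293T) are seeded, incubated overnight (18 h), and treated with test compounds for 3 h at 37 C; reporter activity is then detected with a FRET substrate after 2 h at room temperature.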

Assay [14] is described as follows: cAMP Responsive Elements (CRE) small molecule antagonists, cell-based qHTS assay (AID 1963591; active means well fitted inhibition curve with a large enough effect in the signal ratio in the repeat runs, not every such curve was filed as active; the % refers to the signal ratio). In outline: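 Cells (CRE-bla HEK 293T, DMEM with 10% dialyzed FBS and 25 mM HEPES) are seeded and incubated 18 h. Compounds are added with NKH477 agonist at 0.25 uM final for 3 h, then FRET substrate for 2 h.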
The target of assay [15] is Beta-2 adrenergic receptor (Homo sapiens) (UniProt P07550). Nature of the assay: Adrenergic beta2 receptor (ADRB2) small molecule antagonists, cell-based qHTS assay (AID 1963592). Further: series mostly up to about 92 µM; nearly all actives have a fitted effect of over 50% in size. The method, boiled down: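 Assay format: CHO-ADRB2 cells, 18-20hr seeding at 37C/5% CO2, then compound plus 1nM isoproterenol agonist mix for 0.5hr RT. Homogeneous time-resolved fluorescence cAMP detection after 1hr, expressed as 665/615 nm ratio.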

Assay [16] deals with D(2) dopamine receptor (Homo sapiens) (UniProt P14416). Nature of the assay: Dopamine D2 receptor (DRD2) small molecule agonists, cell-based qHTS assay (AID 1963594). Further: nearly all actives have a fitted effect of over 35% in size. Further: potency means the concentration at half of the fitted maximal effect. In outline:
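HEK293 cells stably expressing human DRD2, pre-treated with PDE inhibitor Ro20-1724 (0.1 mM final) and compound 10 min at room temperature, then stimulated with NKH477 (200nM […]) for 30 min. cAMP read by HTRF (665/620 nm).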

Assay [17] has as its target KiSS-1 receptor (Homo sapiens) (UniProt Q969F8). Nature of the assay: Human kisspeptin (KISS1R) small molecule agonists, calcium flux assay in KISS1R-HEK293 cells (AID 1920064; active means well fitted curve in the direction sought with a large enough effect in the repeat runs; an effect the other way counts as inactive or inconclusive). In outline: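 Agonist activity is monitored as intracellular calcium rise in engineered HEK293 cells carrying human KISS1R. Cells are dye-loaded for 1 h at 37 C before compound addition, and fluorescence is recorded for 3 min.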
(In general: Calcium flux is commonly read through the fluorescence of an indicator in the cells.)

Assay [18] addresses 5-hydroxytryptamine receptor 2A (Homo sapiens) (UniProt P28223). Nature of the assay: 5-hydroxytryptamine receptor 2A (HTR2A) small molecule agonists, cell-based qHTS assay (AID 1963587). Further: nearly all actives have a fitted effect of over 30% in size. In outline:
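CHO cells stably expressing human HTR2A, plated 18 h, loaded with calcium dye 1 h at 37 C. Agonist mode: compounds added and intracellular calcium fluorescence recorded kinetically for 2 min at 1 sec intervals.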

Assay [19] addresses D(2) dopamine receptor (Homo sapiens) (UniProt P14416). Nature of the assay: Dopamine D2 receptor (DRD2) small molecule antagonists, cell-based qHTS assay (AID 1963595; active means well fitted inhibition curve with a large enough effect in the signal ratio in the repeat runs, with a control signal flat; the % refers to the signal ratio). The method, boiled down: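 HEK293 cells stably expressing DRD2, preincubated with 0.1 mM Ro20-1724 and compounds 10 min, were stimulated with 200 nM NKH477 plus 12 nM quinpirole for 30 min at room temperature; cAMP measured by HTRF (665/620 nm).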

The target of assay [20] is Beta-2 adrenergic receptor (Homo sapiens) (UniProt P07550). Nature of the assay: Adrenergic beta2 receptor (ADRB2) small molecule agonists, cell-based qHTS assay (AID 1963593).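 Further: CHO cells stably overexpressing human ADRB2.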 In outline: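 CHO cells stably over-expressing ADRB2 were plated overnight at 37C, then dosed with compounds plus a stimulation mix containing 100uM IBMX and 25uM Ro-20-1724 for 0.5hr at room temperature. cAMP was measured by HTRF competition, 1hr.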

Sequence of D(2) dopamine receptor (Homo sapiens) (P14416 whole entry, looked up): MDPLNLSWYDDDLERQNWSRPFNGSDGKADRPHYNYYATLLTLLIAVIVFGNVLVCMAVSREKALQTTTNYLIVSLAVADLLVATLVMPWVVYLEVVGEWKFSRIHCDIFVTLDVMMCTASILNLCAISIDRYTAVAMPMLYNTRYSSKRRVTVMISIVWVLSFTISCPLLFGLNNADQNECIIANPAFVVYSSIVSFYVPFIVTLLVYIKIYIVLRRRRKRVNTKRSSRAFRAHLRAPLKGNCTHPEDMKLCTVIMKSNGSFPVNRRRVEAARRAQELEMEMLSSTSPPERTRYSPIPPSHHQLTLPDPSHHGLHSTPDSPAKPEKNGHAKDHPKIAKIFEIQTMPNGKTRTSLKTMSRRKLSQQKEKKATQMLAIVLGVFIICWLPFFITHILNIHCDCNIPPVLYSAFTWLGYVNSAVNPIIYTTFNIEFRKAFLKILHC
Sequence of 5-hydroxytryptamine receptor 2A (Homo sapiens) (P28223 whole entry, looked up): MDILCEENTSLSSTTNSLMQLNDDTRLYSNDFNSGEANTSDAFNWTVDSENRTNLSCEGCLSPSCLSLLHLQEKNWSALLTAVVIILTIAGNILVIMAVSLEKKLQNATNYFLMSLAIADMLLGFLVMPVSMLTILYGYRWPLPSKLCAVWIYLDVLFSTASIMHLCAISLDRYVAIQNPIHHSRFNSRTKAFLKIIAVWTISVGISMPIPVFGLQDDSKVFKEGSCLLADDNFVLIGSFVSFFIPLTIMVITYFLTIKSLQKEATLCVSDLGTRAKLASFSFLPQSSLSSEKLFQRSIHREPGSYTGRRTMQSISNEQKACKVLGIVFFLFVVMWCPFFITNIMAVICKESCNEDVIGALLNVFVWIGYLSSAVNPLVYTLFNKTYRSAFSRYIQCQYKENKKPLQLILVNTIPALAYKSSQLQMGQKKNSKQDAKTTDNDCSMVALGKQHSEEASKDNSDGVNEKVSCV
Sequence of KiSS-1 receptor (Homo sapiens) (Q969F8 whole entry, looked up): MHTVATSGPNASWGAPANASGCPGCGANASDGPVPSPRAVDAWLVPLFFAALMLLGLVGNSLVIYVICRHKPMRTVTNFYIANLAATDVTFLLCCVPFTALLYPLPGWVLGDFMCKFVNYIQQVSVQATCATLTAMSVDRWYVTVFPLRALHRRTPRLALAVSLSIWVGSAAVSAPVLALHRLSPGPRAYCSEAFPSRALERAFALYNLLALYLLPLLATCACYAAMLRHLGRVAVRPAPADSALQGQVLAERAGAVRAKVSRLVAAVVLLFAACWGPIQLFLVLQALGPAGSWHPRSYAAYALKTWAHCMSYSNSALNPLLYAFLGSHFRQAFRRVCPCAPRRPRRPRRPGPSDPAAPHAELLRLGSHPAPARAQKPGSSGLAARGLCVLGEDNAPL
Sequence of Muscarinic acetylcholine receptor M1 (Homo sapiens) (P11229 whole entry, looked up): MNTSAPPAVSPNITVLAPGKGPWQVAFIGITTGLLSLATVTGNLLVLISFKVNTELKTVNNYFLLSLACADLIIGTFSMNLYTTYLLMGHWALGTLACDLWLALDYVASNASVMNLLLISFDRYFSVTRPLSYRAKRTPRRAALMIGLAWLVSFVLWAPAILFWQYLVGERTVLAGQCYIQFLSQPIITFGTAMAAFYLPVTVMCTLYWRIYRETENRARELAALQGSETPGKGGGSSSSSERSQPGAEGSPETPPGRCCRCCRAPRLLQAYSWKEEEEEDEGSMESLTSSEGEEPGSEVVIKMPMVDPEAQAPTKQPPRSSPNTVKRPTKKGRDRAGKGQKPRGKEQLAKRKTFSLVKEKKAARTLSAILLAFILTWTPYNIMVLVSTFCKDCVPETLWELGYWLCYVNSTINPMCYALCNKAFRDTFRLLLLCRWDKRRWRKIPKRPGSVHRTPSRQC
Sequence of Beta-2 adrenergic receptor (Homo sapiens) (P07550 whole entry, looked up): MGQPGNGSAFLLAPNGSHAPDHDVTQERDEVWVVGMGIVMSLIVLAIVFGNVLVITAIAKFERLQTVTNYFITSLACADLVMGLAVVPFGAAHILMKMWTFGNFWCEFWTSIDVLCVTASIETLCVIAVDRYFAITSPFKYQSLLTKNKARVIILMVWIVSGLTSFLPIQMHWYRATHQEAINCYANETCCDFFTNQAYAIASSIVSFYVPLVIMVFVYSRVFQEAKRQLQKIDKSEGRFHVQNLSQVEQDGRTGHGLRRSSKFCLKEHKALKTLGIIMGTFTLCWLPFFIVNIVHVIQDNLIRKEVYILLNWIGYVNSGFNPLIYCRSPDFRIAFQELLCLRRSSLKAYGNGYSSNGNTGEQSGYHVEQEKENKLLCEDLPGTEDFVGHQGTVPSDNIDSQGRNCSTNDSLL

Turning to `CC(c1ccc(O)cc1)c1ccc(O)cc1`, the Potency entry in assay [1], in assay [3], in assay [4], in assay [5], in assay [6] and in assay [7] was “inactive” throughout. For the same compound, the Potency result in assay [8], in [10], in assay [12], in assay [13], in assay [14] and in [15] was “inactive” in each case. In assay [16], the Potency entry was “inactive”. Further, the Potency is 64.3 µM (active) and inactive in assay [2]; 38.2 µM (active) in assay [9]; 15.7 µM (active) and inactive in assay [11].
With `COP(=S)(OC)Oc1ccc(Sc2ccc(OP(=S)(OC)OC)cc2)cc1`, the Potency result in assay [1], in [2], in [17], in assay [3], in assay [6] and in assay [7] was “inactive” throughout. The Potency entry in [9], in assay [10], in assay [18], in assay [11], in assay [12] and in assay [13] was “inactive” throughout. Also, the Potency result in [14], in assay [15], in assay [16] and in [19] was “inactive” in each case.
As to `NC(=S)Nc1ccccc1`, the Potency result in assay [1], in [17], in [3], in assay [6], in assay [8] and in assay [10] was “inactive” in each case. Moreover, the Potency result in assay [18], in assay [11], in assay [12], in assay [13], in assay [15] and in assay [16] was “inactive” throughout. For the same compound, the Potency is 55.4 µM (active) and inactive in assay [2]; 29.4 µM (active) and inactive in assay [7].
For the compound `Clc1ccc(Cl)c(Cl)c1`, the Potency entry in assay [1], in assay [17], in assay [3], in assay [4], in assay [5] and in assay [6] was “inactive” each time. Further, the Potency entry in assay [7], in assay [8], in assay [9], in [10], in [18] and in assay [11] was “inactive” each time. For the same compound, the Potency entry in assay [12], in assay [13], in assay [14], in [15], in [20] and in assay [16] was “inactive” each time. Besides, in assay [19], the Potency result is “inactive”.
For the compound `C=CCBr`, the Potency result in [1], in assay [2], in [17], in assay [3], in assay [4] and in assay [6] was “inactive” throughout. Also, the Potency entry in assay [7], in assay [8], in [9], in assay [10], in assay [18] and in assay [11] was “inactive” in each case. Moreover, the Potency entry in assay [12], in [13], in [14], in assay [15], in assay [20] and in assay [16] was “inactive” throughout. Also, the Potency result in assay [19] is “inactive”.
Turning to `CCCCCCCCCC(CC)c1ccc(S(=O)(=O)O)cc1` (stereo unspecified), the Potency entry was “inactive and 26.6 µM (active)” in assay [1]; “inactive and 21.7 µM (active)” in assay [2]; “inactive and 40.8 µM (active)” in [7]; “inactive and 48.5 µM (active)” in assay [8]; “inactive and 37.5 µM (active)” in assay [10]; “inactive and 54.5 µM (active)” in [16]. Moreover, the Potency entry in [17], in assay [6], in assay [11], in assay [12], in [13] and in assay [14] was “inactive” each time. The Potency result in assay [15], in [20] and in assay [19] was “inactive” each time.
As to `N#Cc1ccccc1N`, the Potency result in [1], in assay [2], in assay [4], in assay [5], in assay [6] and in assay [7] was “inactive” each time. In addition, the Potency result in [8], in assay [9], in assay [10], in assay [18], in [11] and in assay [12] was “inactive” in each case. For the same compound, the Potency result in [13], in [15], in [20], in assay [16] and in assay [19] was “inactive” in each case.
